The text below walks through data of PubChem BioAssay AID504333 (National Center for Advancing Translational Sciences (NCATS), 2011).

Several values for one entry are separate records, joined by “and”; a condition that tells them apart may be missing. Equal values may be shown once. The whole screen tested about 360,000 compounds, of which about 16,000 (4.4%) were called active. Inconclusive results (about 9%) are left out. Calls follow the shape of the dose curve; as a rule, active = well fitted inhibition curve with a large enough effect; inconclusive = small, poorly fitted or top-dose-only effect; inactive = no such curve, though single readings can be large or run the other way. The entries come from a sample that favours actives as a whole. Where a call stands in place of a potency, no number is given. Where a structure was tested more than once in an assay, its records may differ in their call.
Potency is read from the fitted curve at half-maximal effect.

Bromodomain adjacent to zinc finger domain protein 2B (Homo sapiens), sequence (Q9UIF8 whole entry, looked up, the tested form may be a part): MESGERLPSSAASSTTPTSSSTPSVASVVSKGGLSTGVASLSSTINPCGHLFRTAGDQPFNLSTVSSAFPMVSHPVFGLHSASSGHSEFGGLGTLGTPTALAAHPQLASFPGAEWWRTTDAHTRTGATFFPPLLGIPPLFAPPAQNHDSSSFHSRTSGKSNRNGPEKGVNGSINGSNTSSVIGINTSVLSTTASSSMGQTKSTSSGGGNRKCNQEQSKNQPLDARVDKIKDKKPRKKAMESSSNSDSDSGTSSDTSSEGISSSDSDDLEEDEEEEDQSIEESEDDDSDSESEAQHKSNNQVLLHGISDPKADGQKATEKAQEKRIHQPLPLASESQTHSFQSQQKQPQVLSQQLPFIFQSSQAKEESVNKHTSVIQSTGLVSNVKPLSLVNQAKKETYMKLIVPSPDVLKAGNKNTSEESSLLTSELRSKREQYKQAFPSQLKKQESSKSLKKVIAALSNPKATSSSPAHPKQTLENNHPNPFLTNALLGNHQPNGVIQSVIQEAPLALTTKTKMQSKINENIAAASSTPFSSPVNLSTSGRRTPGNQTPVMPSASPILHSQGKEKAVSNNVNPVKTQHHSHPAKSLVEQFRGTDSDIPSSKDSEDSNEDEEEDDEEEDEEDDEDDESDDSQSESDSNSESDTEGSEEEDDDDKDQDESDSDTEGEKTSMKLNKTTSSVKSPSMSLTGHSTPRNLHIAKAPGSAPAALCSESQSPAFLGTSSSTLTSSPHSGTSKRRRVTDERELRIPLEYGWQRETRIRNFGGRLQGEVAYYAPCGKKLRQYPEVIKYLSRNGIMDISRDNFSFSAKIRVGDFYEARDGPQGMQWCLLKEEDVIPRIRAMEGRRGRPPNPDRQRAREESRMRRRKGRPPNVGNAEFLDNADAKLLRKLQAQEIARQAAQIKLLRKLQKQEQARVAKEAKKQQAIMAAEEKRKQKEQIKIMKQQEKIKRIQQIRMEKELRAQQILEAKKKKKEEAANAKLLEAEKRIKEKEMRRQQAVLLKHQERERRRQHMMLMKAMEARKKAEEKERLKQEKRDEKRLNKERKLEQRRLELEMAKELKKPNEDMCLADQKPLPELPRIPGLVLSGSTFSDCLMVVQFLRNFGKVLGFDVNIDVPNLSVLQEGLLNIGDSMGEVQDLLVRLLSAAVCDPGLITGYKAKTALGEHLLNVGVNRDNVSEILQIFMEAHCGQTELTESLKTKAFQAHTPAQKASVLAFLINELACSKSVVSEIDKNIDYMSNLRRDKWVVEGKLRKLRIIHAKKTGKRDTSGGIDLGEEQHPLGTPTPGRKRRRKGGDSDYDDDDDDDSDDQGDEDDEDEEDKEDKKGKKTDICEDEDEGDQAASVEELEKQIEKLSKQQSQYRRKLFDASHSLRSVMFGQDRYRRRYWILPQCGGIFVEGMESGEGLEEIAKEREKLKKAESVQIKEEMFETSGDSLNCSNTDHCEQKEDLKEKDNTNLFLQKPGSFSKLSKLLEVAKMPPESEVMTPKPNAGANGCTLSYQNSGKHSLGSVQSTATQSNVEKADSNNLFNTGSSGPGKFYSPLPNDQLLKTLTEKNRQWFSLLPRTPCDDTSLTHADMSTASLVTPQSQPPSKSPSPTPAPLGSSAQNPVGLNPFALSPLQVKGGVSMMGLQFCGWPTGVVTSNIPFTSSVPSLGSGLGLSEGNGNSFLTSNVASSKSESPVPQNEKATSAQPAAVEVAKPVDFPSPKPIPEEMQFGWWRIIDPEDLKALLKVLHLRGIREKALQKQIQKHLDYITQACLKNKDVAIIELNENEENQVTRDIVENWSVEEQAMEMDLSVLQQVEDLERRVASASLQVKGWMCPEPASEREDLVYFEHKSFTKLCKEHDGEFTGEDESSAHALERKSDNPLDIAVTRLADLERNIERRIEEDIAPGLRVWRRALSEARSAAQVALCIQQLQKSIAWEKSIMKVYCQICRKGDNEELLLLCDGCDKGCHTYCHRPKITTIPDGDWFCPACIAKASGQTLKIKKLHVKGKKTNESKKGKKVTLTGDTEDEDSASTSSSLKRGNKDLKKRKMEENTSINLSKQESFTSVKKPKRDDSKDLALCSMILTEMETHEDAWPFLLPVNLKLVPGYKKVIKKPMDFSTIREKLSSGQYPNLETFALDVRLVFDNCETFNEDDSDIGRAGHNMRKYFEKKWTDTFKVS

This experiment addresses Bromodomain adjacent to zinc finger domain protein 2B (Homo sapiens) (UniProt Q9UIF8). As to the kind of experiment: qHTS Assay for Inhibitors of BAZ2B. Also: nearly all actives have a fitted effect of over 60% in size. The settings on record: AlphaScreen BAZ2B-H3K14Ac peptide displacement; series mostly up to 114 µM. The method, boiled down: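 Compounds, titrated to a top concentration of 110 uM, were incubated 30 min at room temperature with preformed BAZ2B/acetyl-K14 H3 peptide complex (50 nM each). Proximity signal was measured by AlphaScreen after 20 min with beads.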
(In general: Quantitative high-throughput screening tests each substance at several concentrations.)
On to `Oc1c(Br)cccc1/C=N/Nc1c(F)c(F)c(F)c(F)c1F`, for which the Potency entry was “inactive”.

For the compound `O=C(CCCOc1ccccc1)Nc1cccc(C(=O)O)c1`, the Potency entry was “inactive”.

On to `COc1cccc(-c2cc(C(=O)Nc3ccc(C)cc3)[nH]n2)c1`, for which the Potency result was “inactive”.

For the compound `COc1cc(/C=C(\C#N)c2nc3c(s2)CC(C)CC3)ccc1O` (configuration not stated), the Potency was 50.1 µM (active).

As for `Cc1cc(Nc2cccc(C(F)(F)F)c2)nc2ccc(NC(=O)c3ccc(=O)[nH]c3)cc12`, the Potency result was “inactive”.

As to `CCc1ccc(CN(Cc2ccco2)C(=O)COc2ccc(Cl)c(C)c2)cc1`, the Potency result is “inactive”.

On to `Cc1ccc(NC(=O)Cc2ccc(NC(=O)N3CCCCc4ccccc43)cc2)cc1`, for which the Potency entry is “inactive”.

Take `O=C(c1ccco1)N1CCN=C1SCc1cccc(Cl)c1`: the Potency entry is “inactive”.

Turning to `O=C(CN1CCCCCC1)Nc1c(Cl)cc(Cl)cc1Cl`, the Potency entry is “inactive”.

Turning to `COc1cc(NC(=O)c2cc3ccc4cccnc4c3[nH]2)cc(OC)c1OC`, the Potency result was “inactive”.

With `COc1ccccc1N1CCN(c2ncnc3onc(-c4ccc(F)cc4)c23)CC1`, the Potency entry is “inactive”.

For the compound `CCOc1ccc(C(=O)Nc2nccs2)cc1[N+](=O)[O-]`, the Potency result was “inactive”.

With `CCc1ccc(C(=O)CC2(O)C(=O)N(CCc3ccccc3)c3ccc(Br)cc32)cc1` (configuration not stated), the Potency entry was “inactive”.

Take `Cc1ccc(OCCn2c(CNc3ccccc3C)nc3ccccc32)cc1`: the Potency entry is “inactive”.

Take `COc1ccc(-c2cn3nc(N4CCC(C(=O)Nc5cccc(C)c5C)CC4)sc3n2)cc1`: the Potency entry was “inactive”.

On to `CCN(CC)CCC(c1ccc2c(c1)OCO2)c1c(OC)cc(OC)c2c(-c3ccccc3)cc(=O)oc12` (configuration not stated), for which the Potency entry was “inactive”.

`Cc1cccc(C2c3[nH]c4ccccc4c3CCN2C(=O)c2cc(-c3cccn3C)n[nH]2)n1` (configuration not stated): the Potency is 12.6 µM (active).

On to `O=C(Nc1cc2c3c(c1)C1CCCC1CN3CC1CCCC21)c1ccc([N+](=O)[O-])cc1` (configuration not stated), for which the Potency was 11.2 µM (active).

`C/C(=N\NC(=O)Cc1ccc(Cl)cc1)c1ccccn1`: the Potency is 44.7 µM (active).

`CN(C)S(=O)(=O)c1ccc(C(=O)N(Cc2cccnc2)c2nc3c(F)cc(F)cc3s2)cc1`: the Potency entry is “inactive”.

For the compound `Cc1ccc(C(=O)Nc2ccccc2F)cc1S(=O)(=O)N1CCOCC1`, the Potency entry is “inactive”.

Take `COc1ccc(-c2nc3scc(CCNS(=O)(=O)c4cc(F)ccc4OC)n3n2)cc1OC`: the Potency entry is “inactive”.

Take `COc1ccc(NC(=O)c2ccc3nc(CCc4ccccc4)oc3c2)c(OC)c1`: the Potency entry was “inactive”.

On to `COc1ccccc1N1CCN(Cc2cc(OC)c3c(c2)OCO3)CC1`, for which the Potency entry is “inactive”.

Consider `Cn1c(=O)oc2cc(S(=O)(=O)CCC(=O)NCCc3ccc(Cl)cc3)ccc21`, for which the Potency result is “inactive”.

Consider `COc1ccc(OC)c2sc(N3CCN(C(=O)C4COc5ccccc5O4)CC3)nc12` (configuration not stated), for which the Potency result is “inactive”.

For `Cc1ccc(Cl)cc1NC(=O)COC(=O)CC(C)(C)C`, the Potency entry is “inactive”.

Regarding `COc1ccc(-n2c(=O)c3c(c4cc(OC)ccc4n3C)n(Cc3cccc(C)c3)c2=O)cc1`, the Potency result was “inactive”.

Regarding `O=C(NCCc1c[nH]c2ccccc12)c1cccc(Br)c1`, the Potency entry is “inactive”.

In the case of `CC(C)(C)OC(=O)N1CCC(c2c(C(=O)N3CCN(c4cccc(Cl)c4)CC3)cnn2-c2cccc(Cl)c2)CC1`, the Potency result is “inactive”.

In the case of `O=C(O)C1=C[C@H](c2cccs2)C[C@H](OCCCCO)O1`, the Potency was 79.4 µM (active).

As to `O=C(CCN1C(=O)/C(=C/c2cccs2)SC1=S)NNC(=O)c1cccc(O)c1`, the Potency result is “inactive”.

Consider `C[n+]1ccc(/C=C/c2c[nH]c3ccccc23)cc1`, for which the Potency was 44.7 µM (active).

As for `COc1cc(C(CC(=O)NCCC(C)C)N2Cc3ccccc3C2=O)cc(OC)c1OC` (configuration not stated), the Potency result was “inactive”.

Take `CCCNc1ncnc2c1c(-c1ccccc1)cn2-c1ccc(OCC)cc1`: the Potency entry is “inactive”.

Consider `Cn1c(=O)c2c(SCC(=O)N3CCc4ccccc43)nc(-c3ccc(Cl)cc3)nc2n(C)c1=O`, for which the Potency entry is “inactive”.

Regarding `COc1ccc(/C=N/OCC(=O)N(Cc2ccccc2)c2ccccc2C(=O)O)cc1`, the Potency entry was “inactive”.

As for `CCC(=O)N1CCc2cc(Br)cc(S(=O)(=O)NCc3ccc(Cl)cc3)c21`, the Potency result was “inactive”.

In the case of `O=[N+]([O-])c1ccc(N/N=C2/CCCCC2c2ccccn2)c([N+](=O)[O-])c1` (configuration not stated), the Potency was 31.6 µM (active).

Turning to `Cc1ccc(-c2cc(C(F)(F)F)c(C#N)c(SCC(=O)Nc3ccccc3)n2)cc1`, the Potency entry is “inactive”.

Turning to `Cn1c(C(=O)N2CCCC(C(=O)NCc3ccccc3)C2)cc2sccc21` (configuration not stated), the Potency result was “inactive”.

With `COc1ccc(-c2nn(CC(=O)Nc3ccccc3F)c3c2cnc2ccc(F)cc23)cc1`, the Potency entry was “inactive”.

As to `COc1cccc(CNC(=O)Cn2ncn3c(cc4ccccc43)c2=O)c1`, the Potency result is “inactive”.

Take `NC(=O)NC(CC(=O)NNC(=O)c1ccccn1)c1ccc(Cl)cc1` (configuration not stated): the Potency entry was “inactive”.

`CCc1ccc(OCC2c3cc(OC)c(OC)cc3CCN2C(C)=O)cc1` (configuration not stated): the Potency entry is “inactive”.

Consider `Cc1cccc(N2CCN(C3=C(c4ccccc4)C(=O)c4ccccc43)CC2)c1C`, for which the Potency was 2.24 µM (active).

As to `O=C1Cc2cc(S(=O)(=O)Nc3ccc(OC(F)(F)F)cc3)cc3c2N1CCC3`, the Potency entry is “inactive”.

For the compound `COc1ccccc1CNC(=O)Cn1nc(C)c2nn(-c3ccc(Cl)cc3)c(C)c2c1=O`, the Potency result was “inactive”.

With `Cc1cccc(CNC(=O)c2cnc3sc(N4CCCCC4)nn3c2=O)c1`, the Potency result is “inactive”.

For `COc1ccc(C2=NC3(CCCCC3)N(CC(=O)Nc3ccc(C(C)C)cc3)C2=O)cc1`, the Potency result was “inactive”.

Consider `c1ccc2c(CSCc3nc4ccccc4[nH]3)cccc2c1`, for which the Potency entry is “inactive”.

As for `Cc1c(CC(=O)N2CCN(C(=O)C3COc4ccccc4O3)CC2)c(=O)oc2c(O)c(O)ccc12` (configuration not stated), the Potency was 7.94 µM (active).

Take `Cc1ccc(COc2ccc(/C=N/NC(=O)CN3CCCCC3)cc2)cc1`: the Potency entry was “inactive”.

Take `Cc1nnc(N2CCC(C(=O)Nc3ccc(F)cc3)CC2)c2nn(-c3ccc(Cl)cc3)c(C)c12`: the Potency result was “inactive”.

Take `CC(C)Cc1nnc(NC(=O)CCc2ccccc2)s1`: the Potency result was “inactive”.

With `COc1ccc(Cl)cc1NC(=O)CSc1nc(=O)[nH]c2c1CCCC2`, the Potency entry is “inactive”.

Consider `COc1ccccc1NC(=O)c1oc2ccccc2c1NC(=O)C(C)C`, for which the Potency result is “inactive”.

`COc1ccc(C(F)(F)F)cc1NC(=O)c1sc2nc(-c3cccs3)ccc2c1N`: the Potency result was “inactive”.

With `COc1cc(C(=O)N[C@@H](C)C(=O)NCc2ccco2)cc(OC)c1OC`, the Potency entry is “inactive”.

On to `Cc1cc(C)nc(N/N=C/c2ccc([N+](=O)[O-])o2)n1`, for which the Potency result was “inactive”.

For `Cc1ccc(-n2nc(C)c(C(=O)O)c2-n2cccc2)cc1`, the Potency was 50.1 µM (active).

In the case of `CC(C)c1ccc2c(c1)c(SC(C)(C)C)c(CC(C)(C)C(=O)O)n2Cc1ccc(Cl)cc1`, the Potency result was “inactive and 50.1 µM (active)”.
